Compound activity from PubChem BioAssay.
ROS inducer: raises reactive oxygen species in U2OS cancer cells | ROS induction (% of piperlongumine), % at 10 µM | 2% of 46,000 active | U2OS ROS induction, H2DCF-DA fluorescence | AID 624156; in the data active = ROS induction above about 79%, passing the limit was not always enough; inconclusive = no clear call, values can overlap the other calls
NOMO-1 viab: STK33 inhibitor candidate reducing NOMO-1 cell viability | 7.5% of 37,000 active | NOMO-1 AML viability, CellTiter-Glo luminescence, 72 h | inhibition, % (concentration not given with the values); in the data active = inhibition above about 80%; inconclusive = no clear call, values can overlap the other calls
Hits are given with their value; n = inactive; u = inconclusive; x = no result given. Only a selection was taken, and hits are over-represented in it overall.

SMILES	ROS inducer	NOMO-1 viab
COc1ccc(S(=O)(=O)Nc2cccc3c2O[C@@H](CN(C)Cc2ccc(C(=O)Nc4ccccc4N)cc2)[C@H](C)CN([C@@H](C)CO)C3=O)cc1	n	n
C[C@H](CO)N1C[C@H](C)[C@H](CN(C)Cc2ccc(C(=O)Nc3ccccc3N)cc2)Oc2c(NC(=O)Nc3ccc(C(F)(F)F)cc3)cccc2C1=O	n	n
COc1ccc(S(=O)(=O)Nc2ccc3c(c2)CC(=O)N([C@H](C)CO)C[C@@H](C)[C@@H](CN(C)Cc2ccc(Cl)c(Cl)c2)O3)cc1	n	114.0
O=C(N/N=C/c1cc(O)ccc1[N+](=O)[O-])c1ccccn1	n	x
CCOC(=O)C1=C(CS(=O)(=O)c2ccccc2)NC(=O)NC1c1ccc(SC)cc1 (stereo not drawn)	n	x
C[C@@H]1CN([C@@H](C)CO)C(=O)c2cc(NC(=O)Nc3cccc4ccccc34)ccc2O[C@H]1CN(C)Cc1ccccc1	n	n
COc1ccc(OC)c(S(=O)(=O)N2CCC(C(=O)Nc3ccc(Cl)c(C(F)(F)F)c3)CC2)c1	n	n
O=C(c1cc2ccccc2oc1=O)N(Cc1ccccc1)Cc1ccccc1	n	x
C[C@H](CO)N1C[C@H](C)[C@H](CN(C)Cc2ccc(C(=O)O)cc2)Oc2c(NS(=O)(=O)c3cccs3)cccc2C1=O	n	n
Cn1nc(C(C)(C)C)cc1C(=O)NC1CCCCNC1=O (stereo not drawn)	n	x
O=C(CC1(O)C(=O)N(Cc2ccccc2)c2ccc(Br)cc21)c1ccco1 (stereo not drawn)	n	114.1
CCOc1ccc(C(=O)c2oc3ccccc3c2NC(=O)c2cc3ccccc3oc2=O)cc1	n	n
C[C@H]1CN([C@@H](C)CO)C(=O)c2cc(NC(=O)Nc3ccc(F)cc3)ccc2O[C@H]1CN(C)Cc1ccc(-c2ccccc2)cc1	n	111.5
C[C@@H]1CN([C@H](C)CO)C(=O)Cc2cc(NS(=O)(=O)c3ccc(F)cc3)ccc2O[C@H]1CN(C)Cc1ccc(Cl)c(Cl)c1	n	102
C[C@@H]1O[C@@H](O[C@H]2[C@H](O)[C@@H](O[C@@H]3O[C@H](CO)[C@@H](O)[C@H](O[C@@H]4O[C@H](CO)[C@@H](O)[C@H](O)[C@H]4O)[C@H]3O)[C@H](O[C@H]3CC[C@@]4(C)C(=CC[C@@H]5C4CC[C@@]4(C)C5C[C@@H]5O[C@]6(CC[C@@](C)(CO[C@@H]7O[C@H](CO)[C@@H](O)[C@H](O)[C@H]7O)O6)[C@@H](C)[C@@H]54)C3)O[C@@H]2CO)[C@H](O)[C@H](O)[C@H]1O (stereo partly drawn)	n	120
Cc1ccc(OCC(=O)Nc2ccc3oc(-c4ccc(F)cc4)nc3c2)cc1C	n	n
CC(Oc1ccc(Cl)cc1Cl)C(=O)Nc1cc(C(F)(F)F)ccc1N1CCOCC1 (stereo not drawn)	x	n
C[C@@H]1CCCCO[C@@H](CN(C)Cc2ccc(Cl)c(Cl)c2)[C@@H](C)CN([C@H](C)CO)C(=O)c2cc(NC(=O)Nc3cccc4ccccc34)ccc2O1	n	n
C=C1C(=O)O[C@H]2C1[C@H](OC(=O)/C(C)=C/CO)C/C(C)=C\CC[C@@]1(CO)OC21 (stereo partly drawn)	n	93
Cc1nc(CSc2nc3[nH]ncc3c(=O)n2-c2ccccc2)cs1	x	n
C[C@H]1CN([C@@H](C)CO)C(=O)Cc2cc(NC(=O)CCCCCC(=O)Nc3ccccc3N)ccc2O[C@@H]1CN(C)CC1CCCCC1	n	102.0
C[C@H]1CN([C@@H](C)CO)C(=O)Cc2cc(NC(=O)Nc3cccc4ccccc34)ccc2O[C@@H]1CN(C)Cc1ccc(Cl)c(Cl)c1	n	108.3
C[C@H]1CN([C@@H](C)CO)C(=O)c2cccc(NC(=O)Nc3ccc(C(F)(F)F)cc3)c2O[C@@H]1CN(C)Cc1ccc(Cl)c(Cl)c1	n	107
Cc1noc(C)c1S(=O)(=O)N(C)C[C@H]1Oc2ccc(NC(=O)CCC(F)(F)F)cc2CC(=O)N([C@H](C)CO)C[C@H]1C	n	n
C[C@@H]1CCCCO[C@H](CN(C)Cc2ccc(Cl)c(Cl)c2)[C@@H](C)CN([C@H](C)CO)C(=O)c2cc(NS(=O)(=O)c3ccc(Cl)cc3)ccc2O1	n	115.8
SMILES	ROS inducer	NOMO-1 viab
C[C@H](CO)N1C[C@H](C)[C@H](CN(C)Cc2ccc(Cl)c(Cl)c2)Oc2c(NC(=O)Nc3ccc4c(c3)OCO4)cccc2C1=O	n	n
FC(F)(F)Oc1ccccc1NC(=S)NCc1ccc2c(c1)CCO2	n	x
Cn1c(SCC(=O)n2c3c(c4ccccc42)CCCC3)nnc1-c1ccco1	n	109
C[C@H](CO)N1C[C@H](C)[C@H](CN(C)Cc2ccc(Cl)c(Cl)c2)Oc2ccc(NS(C)(=O)=O)cc2CC1=O	n	n
Cc1ccc(S(=O)(=O)Nc2ccc3c(c2)C(=O)N([C@@H](C)CO)C[C@@H](C)[C@@H](CN(C)CC2CC2)O3)cc1	n	n
C[C@@H]1CN([C@@H](C)CO)C(=O)Cc2cc(NC(=O)Cc3ccccc3)ccc2O[C@@H]1CN(C)Cc1ccccc1	n	n
Cn1c(SCC(=O)n2c3c(c4ccccc42)CCCC3)nnc1-c1ccccc1	n	n
C[C@H]1CN([C@@H](C)CO)C(=O)c2cccc(NS(=O)(=O)c3ccc(Cl)cc3)c2O[C@@H]1CN(C)Cc1ccc(C(=O)Nc2ccccc2N)cc1	n	126
CN(Cc1nc(-c2cccc([N+](=O)[O-])c2)no1)S(=O)(=O)c1ccc(Cl)cc1	n	n
C[C@H]1CN([C@@H](C)CO)C(=O)Cc2cc(NS(=O)(=O)c3ccccc3)ccc2O[C@H]1CN(C)Cc1ccc(-c2ccccc2)cc1	n	n
CNC[C@H]1Oc2c(NS(=O)(=O)c3cn(C)cn3)cccc2C(=O)N([C@@H](C)CO)C[C@H]1C	n	n
Cc1cc2ccccc2n2c(SCC(N)=O)nnc12	x	n
O=C(/C=C/c1ccc(O)cc1)NCCCCN(CCCN(CCCNC(=O)/C=C/c1ccc(O)cc1)C(=O)/C=C/c1ccc(O)cc1)C(=O)/C=C/c1ccc(O)cc1	n	n
COc1ccc(CN(C)C[C@H]2OCCCC[C@@H](C)Oc3ccc(NS(=O)(=O)c4ccc(C)cc4)cc3C(=O)N([C@H](C)CO)C[C@@H]2C)cc1	n	n
O=C(Cc1ccccc1)NCCN1CCOCC1	n	x
NC(=O)CSc1nc2ccccc2[nH]1	x	n
COc1ccc(CC(=O)Nc2cccc(-c3nc4cc5ccccc5cc4[nH]3)c2)cc1	n	135.0
COC(=O)c1cn(CC(N)=O)c2ccccc12	n	n
N#CC(C(=O)c1cccc(C(F)(F)F)c1)=C1SCCCCS1	n	n
Cc1ccnc(NC(=O)Cn2cnc3c2c(=O)n(C)c(=O)n3C)n1	n	n
CC1CCCC(C)N1C(=S)NCCCN1CCOCC1 (stereo not drawn)	n	110
CN(C)/C=N/c1nnc(SCC(=O)c2ccc(F)cc2)s1	n	x
C[C@@H]1CN([C@H](C)CO)C(=O)Cc2cc(NC(=O)Cc3ccccc3)ccc2O[C@@H]1CN(C)Cc1ccc(Cl)c(Cl)c1	u	127
C[C@H](CO)N1C[C@H](C)[C@H](CN(C)Cc2ccc(-c3ccccc3)cc2)Oc2ccc(NC(=O)Nc3cccc4ccccc34)cc2CC1=O	n	n
C[C@@H]1CN([C@H](C)CO)C(=O)Cc2cc(NC(=O)Nc3cccc4ccccc34)ccc2O[C@@H]1CN(C)Cc1ccccc1	n	87.6
SMILES	ROS inducer	NOMO-1 viab
C[C@@H]1CN([C@@H](C)CO)C(=O)c2cccc(NC(=O)c3cnccn3)c2O[C@@H]1CN(C)Cc1ccc(Cl)c(Cl)c1	n	n
COc1ccc(C(=O)CSc2n[nH]c(-c3ccc(C)cc3)n2)cc1	x	n
Cc1ccnc(NC(c2cc(C)ccc2C)c2ccc3ccc(C)nc3c2O)c1 (stereo not drawn)	n	n
Cc1ccc(OCC(=O)NC(=S)Nc2cc(C(=O)O)ccc2C)cc1	n	n
C[C@@H]1CN([C@@H](C)CO)C(=O)c2cc(NC(=O)C3CCCCC3)ccc2O[C@H]1CN(C)Cc1ccc(Cl)c(Cl)c1	n	n
Cc1ccc(-c2noc(CN(C(=O)c3ccccc3-c3ccccc3)C(C)C)n2)cc1	x	87
C[C@H]1CN([C@@H](C)CO)C(=O)Cc2cc(NC(=O)Nc3ccc(C(F)(F)F)cc3)ccc2O[C@H]1CN(C)S(=O)(=O)c1ccccc1	n	102
C[C@H]1CN([C@@H](C)CO)C(=O)Cc2cc(NC(=O)Nc3ccccc3)ccc2O[C@@H]1CN(C)S(=O)(=O)c1cn(C)cn1	n	n
